Measured values reported in publication PMC4336329 (PLoS ONE, 2015).
Hit rate of the full screen: of about 310,000 compounds, about 14,000 (4.5%) showed an effect of 50% or more. The effect is printed as a negative number. The sample as a whole holds a higher share of strong results than the screen did.

Target: human ether-à-go-go-related gene (hERG) potassium channel (human, UniProt Q12809)
Experiment: primary screen, population patch clamp on CHO cells stably expressing hERG; higher = less effect of the substance
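Also: peak tail current of the secondary pulse compared with the same well before compound.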

Sequence of human ether-à-go-go-related gene (hERG) potassium channel (Q12809 whole entry, looked up): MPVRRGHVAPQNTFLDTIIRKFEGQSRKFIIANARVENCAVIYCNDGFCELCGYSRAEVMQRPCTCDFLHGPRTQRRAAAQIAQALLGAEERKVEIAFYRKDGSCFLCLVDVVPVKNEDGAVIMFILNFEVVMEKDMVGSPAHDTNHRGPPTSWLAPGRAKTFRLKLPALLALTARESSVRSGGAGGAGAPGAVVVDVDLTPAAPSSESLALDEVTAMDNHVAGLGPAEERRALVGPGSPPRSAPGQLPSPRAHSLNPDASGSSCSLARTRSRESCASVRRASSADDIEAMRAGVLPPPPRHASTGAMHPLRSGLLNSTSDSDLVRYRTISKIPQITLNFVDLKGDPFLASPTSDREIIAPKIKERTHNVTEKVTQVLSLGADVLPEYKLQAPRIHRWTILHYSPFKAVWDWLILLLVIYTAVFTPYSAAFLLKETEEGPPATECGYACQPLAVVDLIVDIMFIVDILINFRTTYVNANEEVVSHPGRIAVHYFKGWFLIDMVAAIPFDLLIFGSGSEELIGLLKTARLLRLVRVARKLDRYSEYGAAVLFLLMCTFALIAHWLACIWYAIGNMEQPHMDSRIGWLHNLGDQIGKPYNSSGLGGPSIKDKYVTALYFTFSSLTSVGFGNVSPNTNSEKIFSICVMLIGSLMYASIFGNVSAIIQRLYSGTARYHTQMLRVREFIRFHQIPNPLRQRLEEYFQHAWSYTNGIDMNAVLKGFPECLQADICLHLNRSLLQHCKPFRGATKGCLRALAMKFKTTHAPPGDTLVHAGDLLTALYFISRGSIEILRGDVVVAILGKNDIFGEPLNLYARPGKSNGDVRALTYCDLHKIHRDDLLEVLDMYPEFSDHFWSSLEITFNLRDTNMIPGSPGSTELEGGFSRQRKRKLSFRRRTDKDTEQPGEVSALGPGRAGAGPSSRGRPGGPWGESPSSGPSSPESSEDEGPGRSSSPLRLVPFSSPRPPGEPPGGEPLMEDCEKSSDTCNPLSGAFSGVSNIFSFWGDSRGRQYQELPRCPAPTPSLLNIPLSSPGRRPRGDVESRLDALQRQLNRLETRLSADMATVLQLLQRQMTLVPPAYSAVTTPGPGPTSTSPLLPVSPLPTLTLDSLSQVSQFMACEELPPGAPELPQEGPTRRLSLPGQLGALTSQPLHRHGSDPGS

Compound | hERG current change (%, negative = inhibition) at 10uM
CCOc1ccc(OCc2cccc(C(=O)O)c2)cc1 | 8.48%
CCn1cc(/C=C(\NC(=O)c2ccccc2Cl)C(=O)N2CCOCC2)c2ccccc21 | -2.35%
Cc1oc(-c2ccc(Cl)cc2)nc1CN1CCCC(C(=O)NCc2cccnc2)C1 (centres unmarked) | -60.8%
CCOc1cc(C(=O)N2CCC3(CC2)OCCO3)cc(OCC)c1OCC | -12.5%
Cc1ccccc1C(=O)c1ccc2c(c1)n(C)c(=O)n2C | 2.11%
CCCC(=O)N1CCN(c2ccc(NC(=S)NC(=O)c3cccc(C)c3)cc2)CC1 | -18.3%
CCN1C(=O)C(CC(=O)Nc2ccc(F)cc2)N(CCCN2CCN(c3ccc(F)cc3)CC2)C1=S (centres unmarked) | -62.2%
CCOC(=O)c1cc2c(=O)n3ccccc3nc2n(Cc2ccco2)c1=NC(=O)c1ccccc1OC | -68.9%
CCCCN(CC)CCCNC(=O)C1c2ccccc2C(=O)N(C)C1c1cn(C)c2ccccc12 (centres unmarked) | -72.7%
Cl.O=C(/C=C/c1ccccc1)N1CCN(CC(O)COc2ccccc2)CC1 (centres unmarked) | -69.7%
O=C(/C=C/c1ccccc1)N(Cc1ccc(Cl)cc1)C1CCS(=O)(=O)C1 (centres unmarked) | -30.6%
O=C1CCCc2ccccc2N1Cc1cccc(Cl)c1 | -16.3%
CCOc1ccc(-c2cc(C(=O)N/N=C/c3ccc(O)cc3)c3ccccc3n2)cc1 | 4.93%
CN(/N=C/c1cccc(Br)c1)C1=NS(=O)(=O)c2ccccc21 | -11.8%
Cc1ccccc1NC(=O)C[n+]1cc(-c2ccccc2)n2c1CCC2.[Cl-] | 12.9%
O=C1CC2(CCN(C(=O)c3ccc(Cl)cc3)CC2)Oc2ccccc21 | -87.8%
Cc1cc(/C=C2/C(=O)N(C)C(=S)N2C)ccc1N1CCCC1 | 7.27%
CCCCCNC(=O)Cc1ccc(OC)cc1 | 1.41%
COc1ccc(CCNC(=O)c2cn3ccc(C)cc3n2)cc1OC | 1.66%

Compound | hERG current change (%, negative = inhibition) at 10uM
O=C(CN1CCN(C(=O)c2ccco2)CC1)Nc1ccc(Cl)c(S(=O)(=O)N2CCOCC2)c1 | -25.6%
O=C(N/N=C\c1ccc(Cl)s1)c1cccs1 | 23.2%
CCCn1c(=N)c(C(=O)NCC2CCCO2)cc2c(=O)n3cccc(C)c3nc21 (centres unmarked) | -76.3%
COc1ccc(CC(=O)N2CCC(n3nccc3NC(=O)C3CC3)CC2)cc1 | 13.7%
Cl.OC(COCCC12CC3CC(CC(C3)C1)C2)CN1CCCCC1 (centres unmarked) | -40.1%
CCC(C(=O)OCCN(CC)CC)c1ccccc1.O=C(O)CC(O)(CC(=O)O)C(=O)O (centres unmarked) | 4.45%
COCCNC(=O)CSc1ccccc1C(=O)NC1CCCc2ccccc21 (centres unmarked) | 5.31%
C/C(=N\NC(=O)c1ccc(O)cc1)c1cc2ccccc2o1 | -50.3%
O=C(c1cc(-c2ccccc2Cl)nc2ccccc12)N1CCOCC1 | -6.68%
COc1ccc(CNC(=O)CN(Cc2ccccc2)C(=O)c2csnn2)cc1 | -32.3%
N#Cc1ccc(NC(=O)CN2CCCCCC2)cc1Cl | -21.3%
Cc1cccc(NC(=O)CSc2nc3ccccc3nc2N2CCCCC2)c1 | -36.5%
Cc1ccc(C)c(CN2CCC(n3nnc4cc(F)ccc43)CC2)c1 | -21.2%
O=C(CN1CCN(c2ccc(O)cc2)CC1)Nc1ccc(SC(F)F)cc1 | -74.7%
CN1CCN(C(=O)CN(Cc2ccccc2)S(C)(=O)=O)CC1 | 25.7%
COc1ccc(Cc2noc(CN3CCN(Cc4csc(C)n4)CC3)n2)cc1OC | 18.2%
COc1ccc(CNC(=O)c2ccc(N3CCOCC3)c([N+](=O)[O-])c2)cc1 | -52.1%
Cc1c(C(=O)Nc2ccc(Cl)cc2)c2ccccn2c1CCc1ccncc1 | -5.68%
Cc1cc(C)cc(NC(=O)[C@H](NC(=O)[C@@H]2Cc3ccccc3CN2)c2ccccc2)c1 | -0.0454%

Compound | hERG current change (%, negative = inhibition) at 10uM
NC(=O)c1ccc(NC(=O)CNCc2ccccc2Cl)cc1 | 8.82%
CC(C)N1CCC(N2CCN(CCCc3ccccc3)CC2CCO)CC1 (centres unmarked) | 10.1%
Cc1noc(C)c1COC(=O)C1CC(O)CN1S(=O)(=O)c1ccc(Cl)cc1 (centres unmarked) | -8.48%
O=C(c1ccc(N2CCN(C(=O)c3ccc(F)c(F)c3)CC2)cc1)c1cccc(F)c1 | -16.7%
O=C(NCCOc1ccccc1)c1cc(C(=O)NCCOc2ccccc2)cc([N+](=O)[O-])c1 | -15.2%
Cc1ccc(C)n1CCN1CCN(C(=O)c2ccc(Cl)cc2)CC1 | -50.3%
Cc1cc(C)c(C)c(S(=O)(=O)N2CCC(C(=O)Nc3ccccc3N3CCOCC3)CC2)c1C | -8.54%
O=C(N/N=C/c1cccnc1)c1cc(-c2cccs2)nc2ccccc12 | -20%
COCC1CCN(Cc2cn[nH]c2-c2cc3ccccc3o2)C1 (centres unmarked) | -33.7%
CC(C)Cn1c(/C=C/c2ccccc2)nc2ccccc21 | -42.2%
O=C(COC(=O)C1=COCCO1)Nc1cccc(S(=O)(=O)N2CCOCC2)c1 | 10.8%
CSCC(C)N1CCC(N2CCC(C(=O)NCc3ccccn3)CC2)CC1 (centres unmarked) | -9.59%
CCOC(=O)c1c(NC(=O)CSc2nnnn2-c2ccccc2OCC)sc2c1CC(C)(C)NC2(C)C | -71.2%
N#Cc1cnn(-c2cccc(Cl)c2)c1N | 11.6%
OCC[C@H]1C[C@H](O)[C@@H](O)[C@]2(CCc3ccccc3O2)O1 | 6.41%
CCCOc1ccccc1C(=O)N1CCNC(=O)C1CC(=O)OC(C)C (centres unmarked) | 0.716%
CC(C)Oc1ccc(C(=O)NCC(=O)N2CCN(S(=O)(=O)/C=C/c3ccccc3)CC2)cc1 | -67.6%
CCN(CC)CCNC(=O)c1cn(C)c2ccc(S(=O)(=O)N(C)C3CCCCC3)cc2c1=O | -42.8%
